This is an account of results in the OligoGym collection.

Some targets named below: TMED3; TMEFF2; TMCO6; TMED9; TMEM218; TMEM8B; TNFAIP6; TNPO2; TRAPPC2; TRIM38; TRMT1; TSC1; TRPM6; TRPM3; TRPV1.
Holding throughout (assay): pooled miR-30 sensor sort-seq; sequence = guide strand
Common to all, as to details: shRNA
Also: reference of the scale not given here.

As to ATAGCAGTCAACATCGTAGTGG, the sensor-assay potency score (higher = more potent) in the assay with TMED3 was -0.497. On the same count and under the same terms, then TTCAACAGTAGCACCTGACTGA, with 0.248.

TTGTGTTATCTTGACATCGACC showed a sensor-assay potency score (higher = more potent) in the assay with TMEFF2 of -0.895. Consider TACTGCTTCTTCGTTTCTCTGT, for which the sensor-assay potency score (higher = more potent) in the assay with TMED3 is -0.244. The sequence TAGCATTCTCTGCATAATCTGT displayed a sensor-assay potency score (higher = more potent) in the assay with TMEFF2 of -0.543. TTGAAAGTCAAAGTAGACGGTC: the sensor-assay potency score (higher = more potent) with TMED3 was -0.0324. With TATAGAACACTGTAGTCCTTTT, the sensor-assay potency score (higher = more potent) in the assay with TMEFF2 is -0.956. As for TAGCAGTCAACATCGTAGTGGC, the sensor-assay potency score (higher = more potent) with TMED3 was -0.101.

TCAATATTACACACACACCAGA returned a sensor-assay potency score (higher = more potent) with TMEFF2 of -1.06. Sequence TTGTAGCATGTGCTGAGGGAGA showed a sensor-assay potency score (higher = more potent) with TMCO6 of -1.18. TTGAGGTGCCGCATCTGCCAGA registered a sensor-assay potency score (higher = more potent) with TMED9 of -0.928. Turning to TAGAACACTGTAGTCCTTTTTT, the sensor-assay potency score (higher = more potent) in the assay with TMEFF2 was -1.55. Still for that read-out and setting: then TACAGGACCGGGAACAACGTAT, with -0.637. In the assay with TMEM218, TCTTAACTTCCACTTCTGGGGC displayed a sensor-assay potency score (higher = more potent) of -0.618. In the case of TAGAAGTGGACAGAGAAGGTGT, the sensor-assay potency score (higher = more potent) with TMEM8B is 0.765. For the sequence TAAGATGCAGACACCACCGCAT, the sensor-assay potency score (higher = more potent) with TMEM8B was 0.345.

In the assay with TNFAIP6, TAGTACTTGTATTTTTTCCTTG yielded a sensor-assay potency score (higher = more potent) of -0.262. As to TTATCTTCGTACTCATTTGGGA, the sensor-assay potency score (higher = more potent) in the assay with TNFAIP6 was -0.091. TTTGAGTTTATCCTGCACGATG came in with a sensor-assay potency score (higher = more potent) with TNPO2 of -1.1.

The sequence TTTGAGCAGCTGCAGGACCTGC yielded a sensor-assay potency score (higher = more potent) with TNPO2 of -1.11. In the assay with TRAPPC2, TCGTTGAACTTGTCCACAGTTT showed a sensor-assay potency score (higher = more potent) of -0.427. Same read-out and setting: next, TTGATCGAATAGGAGAATTGGG: -0.578. Sequence TCTGTCTTCAAGTTGCTTCAGT yielded a sensor-assay potency score (higher = more potent) with TRIM38 of 0.253.

As for TTCTTGATCCGTCTCTTTGAGG, the sensor-assay potency score (higher = more potent) in the assay with TRIM38 is -1.24.

TTTGCGTGTCCTTCTCTCCTGG: in the assay with TRMT1, the sensor-assay potency score (higher = more potent) amounted to 0.33. TAGAAGTCAGCGCTGATGCTGA came in with a sensor-assay potency score (higher = more potent) with TRMT1 of -0.13. TAGATATTTCTTCTGTTCCAAA: the sensor-assay potency score (higher = more potent) with TSC1 was -1.26. Still for that read-out and setting: then ATATTTAACAACATCAGCCGAG, with 0.191.

Take TAAGTGAGCAATAGGCTCGTGC: the sensor-assay potency score (higher = more potent) with TRPM6 was -0.42. In the assay with TSC1, TAGATATTGCAGCTTCTTCTTT registered a sensor-assay potency score (higher = more potent) of -0.827.

As to TTGTACAATTCCTCTAGTCTGG, in the assay with TRPM3, the sensor-assay potency score (higher = more potent) was -0.181.

In turn, TAGAACTCATAGACTTTCCTGG had a sensor-assay potency score (higher = more potent) with TRPM6 of 0.494. TAGAGTGACAGAACCTTTGCTG came in with a sensor-assay potency score (higher = more potent) with TSC1 of 0.691. The same measure, in the same setting: next, TGAACTTGCACTCAGACCCTGG: -0.099. Sequence TAAAACTATGACTCCTAGCGAA came in with a sensor-assay potency score (higher = more potent) with TRPM6 of -0.766.

On to TATAGATCAATTTTTGAGCAGC, for which the sensor-assay potency score (higher = more potent) with TRPM6 was -0.262.

TTCTCTTGTAACTTCAACTGAT gave a sensor-assay potency score (higher = more potent) with TSC1 of 0.432. Take ATGTAGACAAACATGAAACGGC: the sensor-assay potency score (higher = more potent) with TRPV1 was -0.484. In the case of TTGAAGTAGAAGATGCGCTTGA, the sensor-assay potency score (higher = more potent) with TRPV1 turned out to be 0.616. Regarding TATGTTATCACAGAGTTCCTGG, in the assay with TRPM6, the sensor-assay potency score (higher = more potent) is 0.658. The sequence TTGTCTGTGAGGTGCTTCTTGC returned a sensor-assay potency score (higher = more potent) with TRPV1 of -0.584. Still for that read-out and setting: next, TTAAGGAAGCTCTTCTCCGTGT: -0.306. On to TTATTTTACCATCCTCTCGGGT, for which the sensor-assay potency score (higher = more potent) with TRPM3 was -0.671.

TTCTATACCACCTTTGTCTTTC returned a sensor-assay potency score (higher = more potent) in the assay with TRPM3 of 0.0572.

TTGTTGTTGTTATACTTCCGGA: the sensor-assay potency score (higher = more potent) with TRPM6 was -0.714. On the same count and under the same terms, then TTGAGTGTTGTGAGCTTGCTGA, with -0.408. TAATTCTTCAACTCTTCTGAGG returned a sensor-assay potency score (higher = more potent) in the assay with TRPM6 of -0.79.

In the assay with TRPV1, TAACTCGGAAATAGTCTCCAGT gave a sensor-assay potency score (higher = more potent) of 0.133. On the same count and under the same terms, next, ATGCTCGTCACAAACTTCGTGT: -0.192.

TTTCTCATTCTGAAGCACGGAG had a sensor-assay potency score (higher = more potent) in the assay with TRPM3 of -0.126. Take TAAATGTAACAGATGATCCAGT: the sensor-assay potency score (higher = more potent) with TRPM6 was found to be 0.213. Sequence TAGTAGAGCATGTTGGTCCAGC yielded a sensor-assay potency score (higher = more potent) in the assay with TRPV1 of -0.185. The same measure, in the same setting: next, TAGTAGCTGTCCGTGTAGCTGG: -0.744.

In the assay with TRPV1, TTGAGCAGGAGGATGTAGGTGA showed a sensor-assay potency score (higher = more potent) of 1.19.

TTGTTCTTGAACTCCAAGCTGA registered a sensor-assay potency score (higher = more potent) in the assay with TRPM3 of -0.171. Still for that read-out and setting: then TATTTTACCATCCTCTCGGGTC, with -0.479. In the assay with TSC1, TATTTAACAACATCAGCCGAGA displayed a sensor-assay potency score (higher = more potent) of -0.654.

Consider TGTTCTTTTGACTTCTTCCTTG, for which, in the assay with TRPM6, the sensor-assay potency score (higher = more potent) was found to be 0.00322. Sequence TTGGTGTTCCAGGTGGTCCAGT showed a sensor-assay potency score (higher = more potent) in the assay with TRPV1 of -0.829.

For TCGCAGATAAACTTCCTCGGGC, the sensor-assay potency score (higher = more potent) with TRPV1 turned out to be 0.131.
